# From PubChem BioAssay (EPA / NIEHS)
# Several values for one entry are separate records, joined by “and”; a condition that tells them apart may be missing. Identical values can stand only once. Results filed as inconclusive are left out. The source holds several records for some structures; these can differ, active in one and inactive in another. Activity calls are given as the source filed them. The calls were made as follows: active = hit-call score of the fitted dose curve at least 0.9, where 1 is the maximum; inconclusive = response in the unintended direction; inactive = score below 0.9.
# Molecular target: Retinoic acid receptor RXR-alpha (Homo sapiens) (UniProt P19793)
# Sequence (P19793 whole entry, looked up): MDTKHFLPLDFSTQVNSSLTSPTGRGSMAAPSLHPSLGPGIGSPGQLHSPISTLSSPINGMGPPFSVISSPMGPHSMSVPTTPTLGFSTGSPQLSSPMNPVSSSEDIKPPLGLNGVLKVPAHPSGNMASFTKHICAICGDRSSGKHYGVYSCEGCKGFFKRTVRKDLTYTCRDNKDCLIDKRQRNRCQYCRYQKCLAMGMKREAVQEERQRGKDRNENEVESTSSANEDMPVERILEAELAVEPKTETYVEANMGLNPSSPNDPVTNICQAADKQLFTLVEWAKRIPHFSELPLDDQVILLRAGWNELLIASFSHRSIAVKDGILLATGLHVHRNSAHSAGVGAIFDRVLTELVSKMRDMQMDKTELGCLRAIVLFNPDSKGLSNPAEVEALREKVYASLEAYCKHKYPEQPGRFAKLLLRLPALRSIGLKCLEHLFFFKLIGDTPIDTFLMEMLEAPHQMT
# Assay: OT_NURR1_NURR1RXRa_1440: Odyssey Thera (OT) 24-hour HEK293T Protein Complementation Assay for Nurr1/retinoid X receptor (RXR) (AID 2283386)
# Procedure: OT_NURR1_NURR1RXRa_1440 is a cell-based assay that uses HEK293T, a human kidney cell line, with measurements taken at 24 hours after chemical dosing in a 384-well plate.OT_NURR1_NURR1RXRa_1440 is one of one assay component(s) measured or calculated from the OT_NURR1_NURR1RXRa_1440 assay. It is designed to make measurements of protein fragment complementation, a form of binding reporter, as detected with fluorescence intensity signals by Protein-fragment Complementation technology.Data from the assay component OT_NURR1_NURR1RXRa_1440 was analyzed into 1 assay endpoint. This assay endpoint, OT_NURR1_NURR1RXRa_1440, was analyzed in the positive analysis fitting direction relative to DMSO as the negative control and baseline of activity. Using a type of binding reporter, measures of receptor for gain-of-signal activity can be used to understand the binding at the pathway-level as they relate to the gene RXRA. Furthermore, this assay endpoint can be referred to as a primary readout, because the performed assay has only produced 1 assay endpoint. To generalize the intended target to other relatable targets, this assay endpoint is annotated to the nuclear receptor intended target family, where the subfamily is non-steroidal.
# Protein-fragment complementation assay, or PCA, is a method for the identification and quantification of protein-protein interactions. In the PCA, the proteins of interest ("bait" and "prey") are each covalently linked to fragments of a third protein (e.g. DHFR, which acts as a "reporter"). Interaction between the bait and the prey proteins brings the fragments of the reporter protein in close proximity to allow them to form a functional reporter protein whose activity can be measured.
SMILES,outcome,AC50
CC[C@H](C)[C@@H](C(=O)O)n1sc2ccccc2c1=O,inactive,–
O=c1c(-c2ccc(O)cc2)coc2cc(O)ccc12,inactive,14.4 µM (active) and 27 µM (active)
CCCCCCC(=O)O,inactive,–
CC(C)CCCCCCOC(=O)CCCCC(=O)OCCCCCCC(C)C,inactive,–
CCN(CC)CCNc1ccc(CNC=O)c2sc3ccc(OC)cc3c(=O)c12,–,11.7 µM (active) and 11.8 µM (active)
COC(=O)CCCCC(=O)OC,inactive,–
CC(=O)NC1(c2cccc(F)c2)CCN(CC[C@@]2(c3ccc(Cl)c(Cl)c3)CN(c3ccccc3)C(=O)CO2)CC1,inactive,–
CCc1ccc(CCOc2ccc(CC3SC(=O)NC3=O)cc2)nc1 (stereo not given),–,36.2 µM (active) and 41.7 µM (active)
CCCCC(CC)COC(=O)CCCCC(=O)OCc1ccccc1 (stereo not given),inactive,–
NC(=O)N(O)[C@@H]1C=C[C@H](Oc2cccc(Oc3ccc(F)cc3)c2)C1,inactive,–
c1ccc2c(c1)Cc1ccccc1-2,inactive,–
Cc1oc(-c2ccccc2)nc1CCOc1ccc(C[C@H](Nc2ccccc2C(=O)c2ccccc2)C(=O)O)cc1,–,0.214 µM (active)
C#C[C@]1(O)CC[C@H]2[C@@H]3CCC4=CC(=O)CC[C@@H]4[C@H]3CC[C@@]21C,inactive,–
CCCCOCCO,inactive,–
NC(=O)N1C(=O)C(C(=O)c2cc(Cl)cs2)c2cc(F)c(Cl)cc21 (stereo not given),inactive,32.9 µM (active)
O=C(O)c1ccccc1C(c1ccc(O)cc1)c1ccc(O)cc1,inactive,–
Cc1cc(C)c(O)c(C)c1,inactive,–
CC#C[C@]1(O)CC[C@H]2[C@@H]3CCC4=CC(=O)CCC4=C3[C@@H](c3ccc(N(C)C)cc3)C[C@@]21C,inactive,0.416 µM (active)

SMILES,outcome,AC50
OCCC(F)(F)C(F)(F)C(F)(F)C(F)(F)C(F)(F)C(F)(F)C(F)(F)C(F)(F)F,inactive,–
CCCCCCCCCCCCc1ccccc1S(=O)(=O)O,inactive,–
CC(C)(C)c1cc(C(C)(C)C)c(O)c(C(C)(C)C)c1,–,85 µM (active)
Oc1cccc(O)c1,inactive,–
COCC(C)O (stereo not given),inactive,–
CCOC(=O)CC(O)(CC(=O)OCC)C(=O)OCC,inactive,–
CCCCCCCCCCCCN1CCCC1=O,–,11.7 µM (active)
O=C1OC2(c3ccccc31)c1cc(Br)c(O)c(Br)c1Oc1c2cc(Br)c(O)c1Br,inactive,–
c1ccc2cc3c(ccc4ccccc43)cc2c1,inactive,79.7 µM (active)
CC(C)(C)CC(C)(C)c1ccc(O)c(-n2nc3ccccc3n2)c1,–,30 µM (active) and 84.7 µM (active)
CC(=O)CC(C)(C)O,inactive,–
c1ccc2c(c1)ccc1ccccc12,inactive,–
CCCCCCCCC(=O)O,inactive,–
C=C(C)C(=O)OCCC(F)(F)C(F)(F)C(F)(F)C(F)(F)C(F)(F)C(F)(F)F,inactive,–
CCC(C)(C)C1CCC(O)CC1 (stereo not given),inactive,–
CCc1nn(C2CCCCC2)c2cc(C3(C#N)CCC(C(=O)O)CC3)ccc12 (stereo not given),–,79.7 µM (active) and 73.6 µM (active)
CN1CCC[C@H]1c1cccnc1,inactive,–
CCCCCCCCOC(=O)CCCCCCCCC(=O)OCCCCCCCC,inactive,–
